This is an account of results in the supplement of paper PMC3334620.

Whole data set: some 33,000 sequences, median “E-score (-0.5 to 0.5)” near -0.015, cut for the highest 2% near 0.3. This excerpt belongs to a sample that is enriched for the highest values.

The target in this test is T1, Abf1 (UniProt P14164).
T1 sequence: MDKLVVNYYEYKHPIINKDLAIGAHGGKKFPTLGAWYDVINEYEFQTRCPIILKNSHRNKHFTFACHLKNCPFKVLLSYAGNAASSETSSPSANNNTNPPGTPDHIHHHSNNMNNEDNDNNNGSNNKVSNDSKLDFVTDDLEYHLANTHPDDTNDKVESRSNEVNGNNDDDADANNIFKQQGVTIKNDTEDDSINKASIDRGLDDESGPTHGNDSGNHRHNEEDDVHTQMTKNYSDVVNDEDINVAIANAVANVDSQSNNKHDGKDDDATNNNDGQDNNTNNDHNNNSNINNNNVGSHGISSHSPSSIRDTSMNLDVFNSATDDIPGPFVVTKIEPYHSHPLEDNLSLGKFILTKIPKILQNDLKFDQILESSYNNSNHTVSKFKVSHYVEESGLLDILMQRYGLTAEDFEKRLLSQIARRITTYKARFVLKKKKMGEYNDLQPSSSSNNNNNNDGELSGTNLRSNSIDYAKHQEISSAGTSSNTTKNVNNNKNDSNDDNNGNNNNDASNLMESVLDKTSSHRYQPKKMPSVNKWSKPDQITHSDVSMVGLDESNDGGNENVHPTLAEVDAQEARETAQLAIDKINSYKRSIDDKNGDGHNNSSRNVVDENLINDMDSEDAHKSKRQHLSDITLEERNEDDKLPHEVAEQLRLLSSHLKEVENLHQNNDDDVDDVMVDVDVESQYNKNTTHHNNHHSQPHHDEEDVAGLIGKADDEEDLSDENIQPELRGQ
Description: PBM E-score (8-mer binding enrichment) (E-score (-0.5 to 0.5)); higher = stronger / more preferred TF binding. The settings on record: protein concentration: 200 nM; construct: GST-full length. In a few lines:
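GST-tagged yeast TFs (full-length or DNA-binding domain) were made by PURExpress in vitro transcription/translation and applied at about 100-200 nM to universal all-10-mer Agilent arrays. The arrays were made double-stranded by primer extension, on fresh or once-stripped slides. Bound protein was detected with fluorescent anti-GST, and scans were normalised with masliner. Each ungapped eight-base word, pooled with its reverse complement, received an E-score (modified Wilcoxon-Mann-Whitney statistic) from the Universal PBM Analysis Suite.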
Turning to GATACGAC, the “PBM E-score” value was found to be 0.148. With AGGTGATG the figure was 0.163. With ATTCGTCA the figure was 0.164; with CATATCAA, 0.222; with GAACGCGC, 0.0459. With AGTGGCAG the figure was -0.0869; with AAAGGGAA, -0.0729; with ACGATGAA, 0.2. Consider ACGTATCG, for which the “PBM E-score” value worked out at 0.212. Consider TTCATCAA, for which the “PBM E-score” value was 0.041. AAATATCG: the “PBM E-score” value amounted to 0.271. For the sequence AACGAACG, the “PBM E-score” value was 0.144. With ACGGAGGG the figure was 0.0212; with CGCGTGAC, 0.303; with AAAATCAA, 0.0207.

On to CGTATTTC, for which the “PBM E-score” value was 0.316. With ATATCGCA the figure was 0.144; with CATCACAC, 0.141. With GCTTCGCC, the “PBM E-score” value worked out at -0.147. To CGGGCGCA belongs -0.146. To ATATCGCG belongs 0.382; to ACTGGTAC, -0.0194.

As for GAACTTCC, the “PBM E-score” value stood at -0.12. With CCACCTAG the figure was -0.225; with GACACGAA, 0.172. In the case of CGATGACC, the “PBM E-score” value is 0.206. With ATCACGCC the figure was 0.253. To CACGCCGG belongs -0.0297; to AACTGCTG, -0.0316; to GAGGGGGC, -0.346.

On to CACGGCGG, for which the “PBM E-score” value was 0.00732. To ATATCGTG belongs 0.318; to GACAGACA, 0.119. To CACTTTTC belongs 0.192.

Turning to CACGGTGA, the “PBM E-score” value amounted to 0.308. To AAATCACC belongs 0.336; to CTCTTGTC, 0.024; to AACATCAC, 0.283.

For the sequence ATGACATC, the “PBM E-score” value came out at 0.308.

Turning to ACGACAAG, the “PBM E-score” value was 0.215.

Regarding AAATGACA, the “PBM E-score” value amounted to 0.358. For CCGACAAA, the “PBM E-score” value is -0.0368. With CGCGTGAG the figure was 0.00035. As to GCCACTTA, the “PBM E-score” value was -0.0218. To ATCGCTAA belongs 0.28. With TCTCATCA the figure was 0.145; with ATGAGTCA, 0.0874.

With AGGTGAGA, the “PBM E-score” value was 0.0141. With GGACGTAC, the “PBM E-score” value was determined as -0.0265. To CACGATCC belongs 0.0482; to GTACGAAC, 0.418; to ATTACGAA, 0.281.

In the case of AAGATCGG, the “PBM E-score” value was -0.163. To ACTGACAT belongs 0.0708; to AAATGACC, 0.215. With CACGAGAG, the “PBM E-score” value was 0.0678. Consider CGATATGA, for which the “PBM E-score” value was found to be 0.161. In the case of ATCGTCAT, the “PBM E-score” value came out at 0.349. With ACACACGA the figure was 0.279; with AATCATCA, 0.317; with CTTACGGC, -0.0264. With GCGTACAA the figure was 0.197; with AGAGTGGC, -0.251; with TATCATCA, 0.385. With CAGTAATA the figure was 0.304; with AAAAATCC, -0.0226; with CGACGACA, 0.311.

CTAAATTA: the “PBM E-score” value was found to be 0.0644. To AGTACGAT belongs 0.106; to AATGTACG, 0.192; to AAGGCTCG, -0.0968. To CCTGTGTC belongs -0.275; to ACCGTATC, 0.225.

Turning to GAATCCCA, the “PBM E-score” value is -0.00947. With ATGATGAA the figure was 0.306. ACGAGCAT: the “PBM E-score” value was 0.00886. With CAATGAAC the figure was -0.0206.

On to GCAGACGA, for which the “PBM E-score” value was 0.174.

With TACCGTCA, the “PBM E-score” value amounted to 0.262. CGTACGTC: the “PBM E-score” value came out at 0.359. As to ACGACATG, the “PBM E-score” value is 0.225. To GGACGATA belongs 0.268. In the case of ACCGTGCA, the “PBM E-score” value came to 0.315.

AGGCTCTG: the “PBM E-score” value was -0.089. To TAGACGGA belongs 0.122; to GAATGAAC, -0.112. To CTCGAATC belongs -0.0489; to AACTCTAT, -0.096.

In the case of AATTGTCA, the “PBM E-score” value came out at 0.335.

Take ACGTCTAG: the “PBM E-score” value came out at 0.167. Take CACGTCAA: the “PBM E-score” value was 0.0325. To CTACGAAC belongs 0.275. To CGATAACA belongs 0.106; to TACGACCA, 0.242; to TAGAAGCA, -0.0239. To CGTGCAAC belongs 0.247; to CCGGAGCA, -0.291. Regarding AGATAATA, the “PBM E-score” value amounted to 0.107. To CCGACATC belongs 0.218; to GGGTCATA, -0.0763.

Take ACATACCT: the “PBM E-score” value was -0.0525. To CGCACGAG belongs 0.156; to GTGACGGA, 0.149; to ATTATTAG, 0.164.

With CGTGCGAG, the “PBM E-score” value came to 0.137. Regarding ACGCACGA, the “PBM E-score” value was found to be 0.389. To GATATCAC belongs 0.414; to CAGACTCA, -0.218. In the case of CACGATTA, the “PBM E-score” value came to 0.247. On to CGTACTCA, for which the “PBM E-score” value turned out to be 0.304. Take CTGATTTA: the “PBM E-score” value was found to be 0.0199. With CGTGATAG the figure was 0.221. Consider CGGTGAAA, for which the “PBM E-score” value came to 0.186. To CTCGTCAC belongs 0.336; to TAACTCTA, -0.0858; to TGACATAA, 0.351. GATCGACC: the “PBM E-score” value was -0.0655. With CATATTAA the figure was 0.315; with ACTGTCAT, 0.0825; with CCATTCGG, -0.0195. To AACCGTCC belongs -0.0986.
